PubChem BioAssay (Tox21)
Records with an inconclusive call do not appear. Active and inactive are the calls of the source. Unless noted, calls come from the whole dose curve; as a rule, active = well fitted curve in the direction sought with a large enough effect in the repeat runs; inconclusive = weak or mixed curves; inactive = no such curve, though single readings can be large; an effect the other way counts as inactive or inconclusive.

Tests used:
[1] = A CellTox Green Cytotoxicity Assay to monitor cytotoxicity in HepG2 cells - 0 hour (AID 1224882); note: nearly all actives have a fitted effect of over 35% in size
Outline: (§1)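 Fluorescent DNA-binding dye, 600 HepG2 cells/well, 5 h preincubation then compound in DMSO; same plates read at 0–40 h, 37 C.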

[2] = A CellTox Green Cytotoxicity Assay to monitor cytotoxicity in HepG2 cells - 32 hour (AID 1224883); note: nearly all actives have a fitted effect of over 50% in size; note: potency is the fitted concentration of half-maximal effect
Outline: as §1

[3] = A CellTox Green Cytotoxicity Assay to monitor cytotoxicity in HEK293 cells - 8 hour (AID 1224884); note: nearly all actives have a fitted effect of over 35% in size
Outline: (§2)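 Homogeneous no-lysis format: HEK293 cell suspension mixed with CellTox Green reagent, seeded, incubated 5 h at 37 C/5% CO2, then dosed by pintool with compound in DMSO.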

[4] = qHTS RealTime-Glo MT Cell Viability Assay in HepG2 cells - 16 hour (AID 1224885); note: nearly all actives have a fitted effect of over 50% in size
Outline: (§3)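 HepG2 cells (600/well) were dispensed with RealTime-Glo reagents, incubated 5 h at 37 °C, then treated with compounds in DMSO for up to 40 h. Nonlytic NanoLuc luminescence reflecting viable cells was read at each stated time point.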

[5] = A CellTox Green Cytotoxicity Assay to monitor cytotoxicity in HEK293 cells - 16 hour (AID 1224888); note: nearly all actives have a fitted effect of over 35% in size; note: potency is the fitted concentration of half-maximal effect
Outline: as §2

[6] = qHTS RealTime-Glo MT Cell Viability Assay in HepG2 cells - 0 hour (AID 1224889); note: nearly all actives have a fitted effect of over 50% in size
Outline: as §3

[7] = A CellTox Green Cytotoxicity Assay to monitor cytotoxicity in HepG2 cells - 8 hour (AID 1224890); note: nearly all actives have a fitted effect of over 45% in size
Outline: as §1

[8] = qHTS assay to identify small molecule antagonists of the estrogen receptor alpha (ER-alpha) signaling pathway using the BG1 cell line in the presence of 0.1 nM 17-beta-estradiol - cell viability counter screen (AID 1259241); note: nearly all actives have a fitted effect of over 40% in size
Outline: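 VM7Luc4E2 cells (endogenous full-length ER-alpha, 4xERE-luciferase), cultured 5 days in charcoal-stripped serum, exposed to compounds with 0.1 nM 17beta-estradiol (final) for 22 hr at 37C. Viability read in same wells as live-cell protease fluorescence after 30 min.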

[9] = qHTS assay to identify small molecule antagonists of the androgen receptor (AR) signaling pathway using the MDA cell line in the presence of 0.5 nM R1881 - cell viability counter screen (AID 1259242); note: nearly all actives have a fitted effect of over 45% in size
Outline: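 Human breast carcinoma MDA-kb2 cells, cultured without CO2, receive compounds alongside 0.5 nM (final) R1881 agonist. After 16 hr at 37C, viability is taken as live-cell protease signal.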

[10] = biological target: Estrogen receptor (Homo sapiens) (UniProt P03372); test: qHTS assay to identify small molecule antagonists of the estrogen receptor alpha (ER-alpha) signaling pathway using the BG1 cell line in the presence of 0.1 nM 17-beta-estradiol (AID 1259244); note: nearly all actives have a fitted effect of over 50% in size
Outline: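 Seeding of stripped-serum-adapted VM7Luc4E2 cells, 24 h attachment, compound transfer, then 0.1 nM final 17beta-estradiol; after 22 h incubation, ONE-Glo reagent and luminescence reading.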

[11] = qHTS assay to identify small molecule HDAC inhibitors (AID 1259364); note: potency is the fitted concentration of half-maximal effect;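 note: wild-type HCT-116 cells with endogenous class I/II HDAC activity; nearly all actives have a fitted effect of over 45% in size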
Outline: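 After a 2 hr compound incubation (37C, 5% CO2), HCT-116 cells seeded at 1,500/well the day before received HDAC-Glo reagent; signal read as luminescence after 30 min at room temperature.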

[12] = qHTS assay to identify small molecule HDAC inhibitors - cell viability counter screen (AID 1259365)
Outline: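 Wild-type HCT-116 cells, 1,500/well, cultured overnight, then compound-treated 2 h at 37 C. Viability measured as ATP luminescence with CellTiter-Glo after 30 min at room temperature.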

[13] = qHTS assay to identify small molecule agonists of the sonic hedgehog signaling (Shh) pathway - cell viability counter screen (AID 1259366); note: nearly all actives have a fitted effect of over 50% in size; note: potency is the fitted concentration of half-maximal effect
Outline: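 NIH/3T3-derived Gli1-Luc reporter cells, 2,000 per well, received compound after 4 h and were treated about 23 h at 37C. Viability measured in the same wells by CellTiter-Fluor fluorescence after 1 h.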

[14] = qHTS assay to identify small molecule antagonists of the sonic hedgehog signaling (Shh) pathway - cell viability counter screen (AID 1259367); note: nearly all actives have a fitted effect of over 55% in size; note: potency is the fitted concentration of half-maximal effect
Outline: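 Cytotoxicity was assessed in parallel with Shh reporter activity by measuring live-cell protease fluorescence (CellTiter-Fluor) in NIH/3T3 cells stably carrying Gli1-Luc, treated with compound under conditioned medium stimulation for 23 hr plus 1 hr reagent incubation.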

[15] = qHTS assay to identify small molecule agonists of the sonic hedgehog signaling (Shh) pathway (AID 1259368; calls by dose curve;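 note: NIH/3T3-derived 3T3Gli1-Luc cells carrying a stable Gli1-driven firefly luciferase reporter; series mostly up to about 92 µM; nearly all actives have a fitted effect of over 15% in size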)
Outline: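 Stable NIH/3T3 Gli1-Luc reporter clone; 24 hr cpd exposure after a 4 hr settling period; luminescence endpoint.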

[16] = qHTS RealTime-Glo MT Cell Viability Assay in HEK293 cells - 24 hour (AID 1224886); note: nearly all actives have a fitted effect of over 50% in size; note: potency is the fitted concentration of half-maximal effect
Outline: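 HEK293 cells seeded with NanoLuc/prosubstrate reagent, rested 5 h at 37 C, then dosed and kept at 37 C up to 40 h. Nonlytic real-time luminescence from viable cells read at 0, 8, 16, 24, 32 and 40 h.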

[17] = qHTS RealTime-Glo MT Cell Viability Assay in HEK293 cells - 8 hour (AID 1224887)
Outline: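 Measured as luminescence from the same continuously cultured HEK293 wells at successive time points (0, 8, 16, 24, 32, 40 h) after compound addition. Reagent present from seeding; dosing at 5 h; incubation 37 C.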

[18] = qHTS assay to identify small molecule phospholipidosis (PLD) inducers (AID 1259344; active = well fitted curve in the direction sought with a large enough effect; an effect the other way counts as inactive or inconclusive)
Outline: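 Cells (HepG2, 900 per well) attach for 4 h, receive LipidTOX Red and compound together, incubate 24 h at 37 C, are fixed 30 min with paraformaldehyde/Hoechst, then imaged at one site per well.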

[19] = biological target: Androgen receptor (Homo sapiens) (UniProt P10275); test: qHTS assay to identify small molecule antagonists of the androgen receptor (AR) signaling pathway using the MDA cell line in the presence of 0.5 nM R1881 (AID 1259243); note: nearly all actives have a fitted effect of over 50% in size; note: potency is the fitted concentration of half-maximal effect
Outline: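 Cells: MDA-kb2 (MMTV-luc). Stimulus: 0.5 nM R1881. Time: 16 hr, 37C, no CO2. Detection: ONE-Glo luminescence after 30 min at RT.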

Measured: Potency

Chain of Androgen receptor (Homo sapiens) (P10275 whole entry, looked up): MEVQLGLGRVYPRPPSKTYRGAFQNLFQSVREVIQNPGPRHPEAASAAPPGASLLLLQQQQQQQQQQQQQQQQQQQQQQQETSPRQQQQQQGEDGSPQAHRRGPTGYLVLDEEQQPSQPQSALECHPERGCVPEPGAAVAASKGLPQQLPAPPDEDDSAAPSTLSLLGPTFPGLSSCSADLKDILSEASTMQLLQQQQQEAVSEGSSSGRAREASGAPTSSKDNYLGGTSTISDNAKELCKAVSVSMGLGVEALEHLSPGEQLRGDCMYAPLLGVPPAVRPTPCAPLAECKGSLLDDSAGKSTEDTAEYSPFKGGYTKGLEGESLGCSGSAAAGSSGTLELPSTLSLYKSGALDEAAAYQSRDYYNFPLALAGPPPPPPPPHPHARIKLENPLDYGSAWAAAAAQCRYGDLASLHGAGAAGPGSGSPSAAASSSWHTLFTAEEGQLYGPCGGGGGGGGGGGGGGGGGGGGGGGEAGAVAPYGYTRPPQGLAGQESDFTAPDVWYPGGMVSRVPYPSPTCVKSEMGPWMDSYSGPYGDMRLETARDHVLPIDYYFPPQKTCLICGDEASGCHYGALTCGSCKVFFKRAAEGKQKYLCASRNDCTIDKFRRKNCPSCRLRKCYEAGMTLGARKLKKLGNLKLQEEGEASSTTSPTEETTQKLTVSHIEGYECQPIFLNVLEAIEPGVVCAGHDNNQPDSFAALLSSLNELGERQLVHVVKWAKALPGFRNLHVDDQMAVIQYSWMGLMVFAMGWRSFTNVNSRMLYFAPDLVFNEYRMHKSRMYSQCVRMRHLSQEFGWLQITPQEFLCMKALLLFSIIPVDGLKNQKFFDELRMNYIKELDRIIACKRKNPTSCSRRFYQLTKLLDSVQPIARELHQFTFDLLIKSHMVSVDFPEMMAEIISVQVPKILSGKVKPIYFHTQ
Chain of Estrogen receptor (Homo sapiens) (P03372 whole entry, looked up): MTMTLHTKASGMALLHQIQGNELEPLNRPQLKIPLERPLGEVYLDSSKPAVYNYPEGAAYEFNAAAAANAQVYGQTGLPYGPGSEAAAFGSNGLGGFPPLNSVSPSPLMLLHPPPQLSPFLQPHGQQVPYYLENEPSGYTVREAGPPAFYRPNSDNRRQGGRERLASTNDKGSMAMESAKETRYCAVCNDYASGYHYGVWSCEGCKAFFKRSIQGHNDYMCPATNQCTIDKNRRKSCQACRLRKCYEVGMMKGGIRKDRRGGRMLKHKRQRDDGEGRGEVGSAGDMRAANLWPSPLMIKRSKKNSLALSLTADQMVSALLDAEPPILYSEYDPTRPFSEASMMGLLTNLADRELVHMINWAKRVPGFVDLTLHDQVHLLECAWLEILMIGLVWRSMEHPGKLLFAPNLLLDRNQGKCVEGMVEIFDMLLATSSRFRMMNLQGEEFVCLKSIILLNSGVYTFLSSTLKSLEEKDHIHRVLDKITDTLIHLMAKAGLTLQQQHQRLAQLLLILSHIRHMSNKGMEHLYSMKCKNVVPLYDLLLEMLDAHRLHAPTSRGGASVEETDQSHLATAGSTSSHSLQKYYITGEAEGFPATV

O=C1c2cccc(O)c2C(=O)c2c(O)cc(CO)cc21
not listed: [16] | [17] | [18] | [19]
inactive: all other assays above

O=c1[nH]cnc2ccccc12
not listed: [2] | [18] | [19]
inactive: all other assays above

O=S1(=O)N=C(O)c2ccccc21
not listed: [2] | [3] | [10] | [13] | [18] | [19]
inactive: all other assays above

CC(Cc1cccc(C(F)(F)F)c1)NCCOC(=O)c1ccccc1 (configuration not stated)
not listed: [2] | [7] | [10] | [13] | [16] | [17] | [19]
inactive: all other assays above

Cc1ccc(O)c([C@H](CCN(C(C)C)C(C)C)c2ccccc2)c1
active: [2] 21.3 µM
not listed: [3] | [9] | [10] | [19]
inactive: all other assays above

CN1CCN(C2=Nc3cc(Cl)ccc3Nc3ccccc32)CC1
active: [2] 23.9 µM | [5] 4.25 µM | [13] 13.3 µM
not listed: [4] | [10] | [14] | [16] | [18] | [19]
inactive: all other assays above

C=C(C)C(=O)OCCOc1ccccc1
inactive: [4] | [16] | [5] | [6] | [7] | [8] | [9] | [19] | [12] | [15]
active: [11] 27.3 µM

O=C(O)c1cn(C2CC2)c2cc(Cl)c(F)cc2c1=O
not listed: [3] | [5] | [16] | [17] | [18]
inactive: all other assays above

CCOc1ccc(NC(=O)CC(C)=O)cc1
not listed: [3] | [10] | [11] | [17] | [18] | [19]
inactive: all other assays above

Cn1sccc1=O
active: [14] 27.3 µM
not listed: [2] | [10] | [13] | [18] | [19]
inactive: all other assays above

S=C(S)NCCNC(=S)S
not listed: [2] | [10] | [18] | [19]
inactive: all other assays above

O=C1Nc2cc(Cl)ccc2Oc2ccccc21
active: [19] 4.22 µM
not listed: [3] | [10] | [12] | [18]
inactive: all other assays above

CCOC(=O)[C@H](CCc1ccccc1)N[C@H]1CCc2ccccc2N(CC(=O)O)C1=O
active: [2] 26.8 µM
inactive: [5] | [8] | [11] | [12] | [13] | [15]

CCN(CC)CCOc1ccc2c(c1)C(=O)c1cc(OCCN(CC)CC)ccc1-2
active: [16] 10.7 µM
not listed: [2] | [3] | [9] | [10] | [18] | [19]
inactive: all other assays above

CCN(CC)C(C)CN1c2ccccc2Sc2ccccc21 (configuration not stated)
not listed: [16] | [19]
inactive: all other assays above

CN(c1nccc(=O)[nH]1)C1CCN(c2nc3ccccc3n2Cc2ccc(F)cc2)CC1
not listed: [10] | [13] | [16] | [17] | [19]
inactive: all other assays above

COc1ccc([C@@H]2Sc3ccccc3N(CCN(C)C)C(=O)[C@@H]2OC(C)=O)cc1
not listed: [3] | [10] | [19]
inactive: all other assays above

CCCCOc1cc(C(=O)OCCN(CC)CC)ccc1N
not listed: [1] | [2] | [4] | [7] | [19]
inactive: all other assays above
